Results filed as inconclusive are left out. Active and inactive are the calls of the source. Unless noted, calls come from the whole dose curve; as a rule, active = well fitted curve in the direction sought with a large enough effect in the repeat runs; inconclusive = weak or mixed curves; inactive = no such curve, though single readings can be large; an effect the other way counts as inactive or inconclusive. Non-standard residues stand in square brackets, D forms with d. Residues, ends and D or L forms follow the SMILES beside them. *: point of attachment. Sta = CC(C)C[C@H](N)[C@@H](O)CC(=O)O; Isovaleryl = CC(C)CC(=O)*
Assays:
[1] = qHTS assay to identify small molecule agonists of the NFkB signaling pathway - cell viability counter screen (AID 1159515; calls by dose curve; note: series mostly up to about 61 µM; % is set by controls: 0 for no effect and ±100 for the full control effect; nearly all actives have a fitted effect of over 55% in size)
In short: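 5 hr compound treatment of NFkB-bla ME-180 cells (2,000/well, seeded overnight beforehand), followed by reporter substrate for 1.5 hr. CellTiter-Glo added afterward; luminescence after 30 min RT.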

[2] = qHTS assay to identify small molecule agonists of the endoplasmic reticulum stress response signaling pathway (AID 1159516; active = well fitted activation curve with a large enough effect in the signal ratio in the repeat runs, not every such curve was filed as active; the % refers to the signal ratio; note: % is set by controls: 0 for no effect and ±100 for the full control effect)
In short: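 Reporter HeLa cells (ESRE-beta-lactamase) underwent 5 hr compound incubation at 37 C and 5% CO2 in quantitative HTS format. Detection followed 2 hr of FRET substrate loading at room temperature.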

[3] = qHTS assay to identify small molecule agonists of the endoplasmic reticulum stress response signaling pathway - cell viability counter screen (AID 1159517; calls by dose curve;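 note: HeLa cells carrying an ER stress response element beta-lactamase reporter; series mostly up to about 61 µM; % is set by controls: 0 for no effect and ±100 for the full control effect; nearly all actives have a fitted effect of over 50% in size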)
In short: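 Cells, HeLa ESRE-bla; density, 1,500/well; dosing, 5 hr at 37 C, 5% CO2; readout, CellTiter-Glo luminescence after 30 min RT.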

[4] = qHTS assay to identify small molecule antagonists of the retinoid-related orphan receptor gamma (ROR-gamma) signaling pathway - cell viability counter screen (AID 1159520); note: % is set by controls: 0 for no effect and ±100 for the full control effect; nearly all actives have a fitted effect of over 50% in size
In short: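 Cytotoxicity was read from cellular ATP (CellTiter-Glo luminescence) after 16 hr at 37 C with 1 uM doxycycline induction. The inducer was added 2 hr after compound transfer to Tet-on ROR gamma CHO cells.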

[5] = qHTS assay to identify small molecule agonists of the AP-1 signaling pathway - cell viability counter screen (AID 1159525; calls by dose curve; note: nearly all actives have a fitted effect of over 55% in size)
In short: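 Luminescent ATP readout (Cell Titer Glo, 30 min RT), normalised to DMSO and tetra n-octyl ammonium bromide controls. Cells were ME-180 AP-1-bla in 0.5% dialyzed FBS Opti-MEM, with a 5 h, 37 °C compound exposure.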

[6] = qHTS assay to identify small molecule agonists of the AP-1 signaling pathway (AID 1159526; calls by dose curve; note: % is set by controls: 0 for no effect and ±100 for the full control effect)
[7] = molecular target: Retinoic acid receptor RXR-alpha (Homo sapiens) (UniProt P19793); assay: qHTS assay to identify small molecule agonists of the RXR signaling pathway (AID 1159527; calls by dose curve; note: % is set by controls: 0 for no effect and ±100 for the full control effect; nearly all actives have a fitted effect of over 35% in size)
Chain of Retinoic acid receptor RXR-alpha (Homo sapiens) (P19793 whole entry, looked up): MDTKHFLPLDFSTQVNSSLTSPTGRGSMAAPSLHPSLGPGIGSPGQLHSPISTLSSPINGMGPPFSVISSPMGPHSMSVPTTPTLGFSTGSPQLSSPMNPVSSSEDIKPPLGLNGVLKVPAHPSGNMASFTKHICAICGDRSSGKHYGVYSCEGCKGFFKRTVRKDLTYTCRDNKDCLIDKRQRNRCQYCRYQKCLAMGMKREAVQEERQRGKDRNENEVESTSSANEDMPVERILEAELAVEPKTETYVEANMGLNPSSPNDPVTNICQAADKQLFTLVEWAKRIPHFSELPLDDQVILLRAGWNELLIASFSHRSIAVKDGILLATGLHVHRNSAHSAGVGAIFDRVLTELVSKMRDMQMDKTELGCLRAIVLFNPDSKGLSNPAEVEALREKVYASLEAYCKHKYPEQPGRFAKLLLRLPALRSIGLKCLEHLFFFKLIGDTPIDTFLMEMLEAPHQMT
In short: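 qHTS of the Tox21 10K library in GeneBLAzer RXR-alpha HEK 293T cells carrying a beta-lactamase reporter […]; 16 hr treatment, 9-cis retinoic acid as agonist control, FRET read-out.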

[8] = qHTS assay to identify small molecule agonists of the RXR signaling pathway - cell viability counter screen (AID 1159529); note: series mostly up to about 77 µM; % is set by controls: 0 for no effect and ±100 for the full control effect; nearly all actives have a fitted effect of over 50% in size
In short: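 Cell viability is measured by CellTiter-Glo luminescence, 30 min at room temperature, in wells already read for beta-lactamase. Engineered HEK 293T cells (RXR-alpha-UAS-bla) are dosed 16 hr at 37 C. Tetraoctyl ammonium bromide serves as positive control.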

[9] = qHTS assay to identify small molecule antagonists of the retinoid acid receptor (RAR) signaling pathway - cell viability counter screen (AID 1159551); note: % is set by controls: 0 for no effect and ±100 for the full control effect; nearly all actives have a fitted effect of over 35% in size
In short: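 Seed C3RL4 cells; next day add compound, then retinol to 1 uM final; incubate 6 h at 37 C; add CellTiter-Glo; read luminescence after 30 min at RT.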

[10] = qHTS assay to identify small molecule antagonists of the retinoic acid receptor (RAR) signaling pathway (AID 1159552; note: % is set by controls: 0 for no effect and ±100 for the full control effect; nearly all actives have a fitted effect of over 50% in size)
In short: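 Quantitative HTS in C3RL4 RARE-luciferase reporter cells. Compounds were added with 1 uM (final) retinol; luminescence was read after 6 hr.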

[11] = qHTS assay to identify small molecule agonists of the retinoic acid receptor (RAR) signaling pathway (AID 1159553); note: % is set by controls: 0 for no effect and ±100 for the full control effect
In short: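 Activation of retinol signaling was monitored via a RARE luciferase reporter in C3RL4 cells. After 6 hr compound treatment at 37 C, detection reagent was added for 30 min at room temperature before luminescence reading.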

[12] = qHTS assay to identify small molecule antagonists of the estrogen related receptor (ERR) signaling pathway from Tox21 library - cell viability counter screen (AID 1224834); note: % is set by controls: 0 for no effect and ±100 for the full control effect; nearly all actives have a fitted effect of over 30% in size
In short: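 CellTiter-Fluor fluorescence measured; ERR cells; 17.5 h compound incubation at 37 C; 30 min reagent step.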

[13] = molecular target: Luciferin 4-monooxygenase (Photinus pyralis) (UniProt P08659); assay: qHTS assay to identify small molecule inhibitors of firefly luciferase (AID 1224835); note: series mostly up to about 120 µM; % is set by controls: 0 for no effect and ±100 for the full control effect; nearly all actives have a fitted effect of over 25% in size
Chain of Luciferin 4-monooxygenase (Photinus pyralis) (P08659 whole entry, looked up): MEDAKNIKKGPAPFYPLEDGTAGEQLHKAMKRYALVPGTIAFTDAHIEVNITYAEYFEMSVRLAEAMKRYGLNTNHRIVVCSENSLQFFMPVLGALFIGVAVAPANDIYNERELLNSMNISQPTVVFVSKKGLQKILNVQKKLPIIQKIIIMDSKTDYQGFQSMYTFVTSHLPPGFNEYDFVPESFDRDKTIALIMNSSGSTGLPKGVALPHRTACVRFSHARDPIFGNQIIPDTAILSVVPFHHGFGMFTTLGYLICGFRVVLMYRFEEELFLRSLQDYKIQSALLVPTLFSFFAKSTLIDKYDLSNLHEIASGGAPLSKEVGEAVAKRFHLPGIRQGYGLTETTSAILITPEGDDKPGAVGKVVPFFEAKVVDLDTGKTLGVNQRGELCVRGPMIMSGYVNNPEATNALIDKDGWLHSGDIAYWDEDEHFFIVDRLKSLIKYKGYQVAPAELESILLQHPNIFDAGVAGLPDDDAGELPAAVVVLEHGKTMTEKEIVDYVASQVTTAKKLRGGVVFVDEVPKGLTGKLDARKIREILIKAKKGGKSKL
In short: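 Inhibition of purified Photinus luciferase is measured by luminescence. Substrate levels (D-luciferin, ATP) sit at their KM values. Each compound is tested in a concentration series.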

[14] = qHTS assay to identify small molecule agonists of the constitutive androstane receptor (CAR) signaling pathway - cell viability counter screen (AID 1224836); note: series mostly up to about 92 µM; % is set by controls: 0 for no effect and ±100 for the full control effect; nearly all actives have a fitted effect of over 45% in size
In short: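 Counter screen multiplexed with the CAR reporter readout: HepG2 cells co-transfected with hCAR and the CYP2B6-2.2kb construct receive a 15-concentration compound series and 0.75 uM PK11195 (final), then CellTiter-Fluor fluorescence is read after 23 h.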

[15] = qHTS assay to identify small molecule antagonists of the constitutive androstane receptor (CAR) signaling pathway - cell viability counter screen (AID 1224837); note: series mostly up to about 92 µM; % is set by controls: 0 for no effect and ±100 for the full control effect; nearly all actives have a fitted effect of over 45% in size
In short: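 Using CellTiter-Fluor, viability is scored in HepG2 cells stably carrying hCAR and a 2.2kb CYP2B6 reporter after 23 hr compound exposure across 15 concentrations, with CITCO present at 50 nM.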

[16] = qHTS assay to identify small molecule antagonists of the estrogen related receptor signaling pathway with the pleiotropic PPARgamma coactivator (PGC) from Tox21 10K library - cell viability counter screen (AID 1224840; active = well fitted cell-killing curve with a large enough effect in the repeat runs, not every such curve was filed as active; note: % is set by controls: 0 for no effect and ±100 for the full control effect; nearly all actives have a fitted effect of over 40% in size)
In short: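 Here the PGC/ERR cells serve as a cytotoxicity control: they are exposed to compounds for 17.5 hours at 37 C, and live-cell signal is quantified using CellTiter-Fluor fluorescence.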

[17] = qHTS assay to identify small molecule antagonists of the vitamin D receptor (VDR) signaling pathway - cell viability counter screen (AID 743225)
In short: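 Cells (VDR-UAS-bla HEK 293T) are plated, rested 4 h at 37C, dosed with compound and 3 nM final 1-alpha,25-dihydroxy vitamin D3, and incubated 16 h. Viability is taken from CellTiter-Glo luminescence in the reporter wells.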

[18] = molecular target: Nuclear receptor subfamily 1 group I member 3 (Homo sapiens) (UniProt Q14994); assay: qHTS assay to identify small molecule antagonists of the constitutive androstane receptor (CAR) signaling pathway (AID 1224838);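 note: HepG2 cells stably expressing hCAR with CYP2B6 luciferase reporter stimulated by CITCO; % is set by controls: 0 for no effect and ±100 for the full control effect; nearly all actives have a fitted effect of over 40% in size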
Chain of Nuclear receptor subfamily 1 group I member 3 (Homo sapiens) (Q14994 whole entry, looked up): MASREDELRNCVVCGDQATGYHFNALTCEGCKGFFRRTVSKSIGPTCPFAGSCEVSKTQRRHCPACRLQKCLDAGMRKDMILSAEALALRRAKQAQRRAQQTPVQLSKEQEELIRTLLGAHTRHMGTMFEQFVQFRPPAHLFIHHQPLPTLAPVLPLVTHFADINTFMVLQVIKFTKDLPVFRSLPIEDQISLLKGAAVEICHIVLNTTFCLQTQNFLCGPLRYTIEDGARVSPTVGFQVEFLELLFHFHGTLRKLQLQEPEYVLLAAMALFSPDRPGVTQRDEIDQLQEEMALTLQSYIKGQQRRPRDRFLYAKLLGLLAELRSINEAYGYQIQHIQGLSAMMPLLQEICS
In short: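 Reporter luminescence was quantified after 24 h exposure of hCAR/CYP2B6-2.2kb double-stable HepG2 cells to compounds at 15 concentrations in the presence of 50 nM CITCO final.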

[19] = molecular target: Nuclear receptor subfamily 1 group I member 3 (Homo sapiens) (UniProt Q14994); assay: qHTS assay to identify small molecule agonists of the constitutive androstane receptor (CAR) signaling pathway (AID 1224839); note: series mostly up to about 92 µM; % is set by controls: 0 for no effect and ±100 for the full control effect; nearly all actives have a fitted effect of over 15% in size
In short: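 A 15-concentration quantitative screen uses HepG2 cells co-transfected stably with human CAR and CYP2B6-2.2kb reporter. Treatment lasts 24 h with 0.75 uM PK11195 final present; ONE-Glo luminescence is the signal.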

O=C(OOC(=O)c1ccccc1)c1ccccc1
inactive: outcome [1] | Potency [2] | outcome [3] | outcome [4] | outcome [5] | Potency [6] | Potency [7] | Potency [8] | outcome [9] | outcome [10] | Potency [11] | outcome [12] | Potency [13] | outcome [14] | outcome [15] | outcome [16]

CCCCCCCCCCCCCCCC(=O)OC
inactive: outcome [17] | outcome [1] | Potency [2] | outcome [3] | activity, negative = cytotoxicity [4] 1.29% [at 19 µM] | viability change, negative = cytotoxic [5] -12.9% [at 15.8 µM] | activation [6] 17.1% [at 15.8 µM] | activation [7] -1.09% [at 15.8 µM] | activity change, negative = cytotoxicity [8] -3.67% [at 15.8 µM] | activity, negative = inhibition [10] -7.57% [at 19 µM] | Potency [11] | viability change, negative = cytotoxic [12] 2.97% [at 19 µM] | activity change, negative = inhibition [13] 0.26% [at 23.6 µM] | viability change, negative = cytotoxic [14] -0.61% [at 19 µM] | activity change, negative = cytotoxicity [15] -4.04% [at 19 µM] | activity, negative = inhibition [18] -5.63% [at 19 µM] | activation [19] -1.6% [at 19 µM] | viability change, negative = cytotoxic [16] 5.32% [at 19 µM]

CC(C)CC(=O)N[C@H](C(=O)N[C@H](C(=O)N[C@@H](CC(C)C)[C@@H](O)CC(=O)N[C@@H](C)C(=O)N[C@@H](CC(C)C)[C@@H](O)CC(=O)O)C(C)C)C(C)C (Isovaleryl-VV[Sta]A[Sta]-OH)
inactive: outcome [17] | outcome [1] | Potency [2] | outcome [3] | outcome [4] | outcome [5] | Potency [6] | Potency [7] | Potency [8] | outcome [9] | outcome [10] | Potency [11] | outcome [12] | Potency [13] | outcome [14] | outcome [15] | outcome [18] | outcome [16]

Cc1nc2ccc(Cl)cc2[nH]1
inactive: outcome [1] | Potency [2] | outcome [3] | outcome [4] | outcome [5] | Potency [6] | Potency [7] | Potency [8] | outcome [9] | outcome [10] | Potency [11] | outcome [12] | Potency [13] | outcome [14] | outcome [15] | outcome [18] | outcome [16]

C[C@@H]1CCC[C@H](C)N1CCCC(O)(c1ccccc1)c1ccccn1 (stereo not given in full)
inactive: outcome [17] | outcome [1] | Potency [2] | outcome [3] | outcome [4] | outcome [5] | Potency [6] | Potency [7] | Potency [8] | outcome [9] | outcome [10] | Potency [11] | outcome [12] | Potency [13] | outcome [14] | outcome [15] | outcome [18] | Potency [19] | outcome [16]

Clc1ccc2c(c1)Nc1ccccc1S2
inactive: outcome [17] | outcome [1] | Potency [2] | outcome [3] | outcome [4] | outcome [5] | Potency [6] | Potency [7] | Potency [8] | outcome [9] | outcome [10] | Potency [11] | outcome [12] | Potency [13] | outcome [14] | outcome [15] | outcome [18] | outcome [16]

C/C(Cl)=C/CCl
inactive: outcome [17] | outcome [1] | Potency [2] | outcome [3] | outcome [4] | outcome [5] | Potency [6] | Potency [7] | Potency [8] | outcome [10] | Potency [11] | outcome [12] | Potency [13] | outcome [14] | outcome [15] | Potency [19] | outcome [16]

CCCCCCCCCCCCCCBr
inactive: outcome [17] | outcome [1] | Potency [2] | outcome [3] | outcome [4] | outcome [5] | Potency [6] | Potency [7] | Potency [8] | outcome [9] | outcome [10] | Potency [11] | outcome [12] | Potency [13] | outcome [14] | outcome [15] | outcome [16]

— PubChem BioAssay (Tox21)
